Reference: PubChem BioAssay (Tox21)
Inconclusive results are not listed. Values without a mark were called inactive. Calls follow the shape of the full dose curve.

experiment: qHTS assay to identify small molecule agonists or antagonists of the thyroid stimulating hormone receptor (TSHR) signaling pathway - wild type cell line counter screen (AID 1259384); settings: HEK293 wild type, cAMP HTRF counter-screen, hits give high values; series mostly up to 92.4 µM; cAMP activity change: at the top concentration
Excerpt: U.S. Tox21 Program National Center for Advancing Translational Sciences [NCATS] NIH Chemical Genomics Center [NCGC] U.S. Environmental Protection Agency [EPA] National Institutes of Environmental Health Sciences [NIEHS] National Toxicology Program [NTP] U.S. Food and Drug Administration [FDA] Tox21 Assay Overview: TSHR is the receptor for thyrotropin (thyroid stimulating hormone or TSH), a member of the glycoprotein hormone family. TSH is released by the anterior pituitary gland and is the main regulator of thyroid gland growth and development. Upon binding circulating thyrotropin, a G-protein signal cascade activates adenylyl cyclase and […] cAMP concentration is increased. cAMP is a key second messenger involved extensively in cellular signal transduction pathways associated with the majority of G-protein coupled receptors (GPCRs). The activation of these GPCRs by neurotransmitters, lipids, nucleotides, peptides and hormones results in the activation or the inhibition of plasma membrane-bound adenylate cyclase through heterotrimeric G-proteins. A cell-based TSHR-Hek293 assay can be used to identify TSHR agonists. To eliminate the false positive compounds identified from screening a cell-based TSHR-Hek293 cell line, cAMP assay in a wild type Hek293 cells was used as a counter screening.
Tox21 Assay Protocol Summary: Hek293 cells (wild type) were dispensed at 800 cells/4 uL/well in 1536-well white plates using a Multidrop dispenser. After the assay plates were incubated at a 37 C/5% CO2 incubator for 18 hrs, 23 nL of compounds dissolved in DMSO, positive controls or DMSO only was transferred to the assay plate by a pin tool, followed by 1 ul medium containing Ro20-1724. After 30 min of incubation at room temperature, 2.5 ul/well of cAMP-d2 and 2.5 ul/well of anti-cAMP-cryptate were added respectively into the assay plates using a Flying Reagent Dispenser. The plates were incubated at room temperature for 1 hr. The fluorescence intensity in the plates was measured using an Envision plate reader. Each test compound was measured at 15 concentrations and in triplicates.
% is scaled to controls: 0 for no effect and ±100 for the full control effect.

Structure (SMILES)	cAMP activity change
CCCCCCCCC(=O)OCC	-1.72%
CCCCCC1CCCC(=O)O1 (stereo not given)	2.08%
CNC(=O)NC	-1.8%
COc1cc(C=O)ccc1OC(=O)C(C)C	3.11%
CCC(O)C(C)(C)C (stereo not given)	4.57%
O=C(CN1CCN(Cc2ccc3c(c2)OCO3)CC1)N1c2ccccc2Sc2ccccc21	-5.15% [at 42.5 µM]
O=C1NC2NC(=O)NC2N1 (stereo not given)	1.25%
C=C[C@@H](C)CCC=C(C)C	-0.561%
CCNC(=O)/C=C/c1cccc(Br)c1	3.05% [at 42.5 µM]
Nc1cc(Cl)cc(S(=O)(=O)O)c1O	-4.06%
C=C(C)C(=O)OC	-1.11%
COc1ccc(NS(=O)(=O)c2ccc(N)cc2)nn1	0.197% [at 42.5 µM]
N#CCCOCCOCCC#N	2.72%
C=CCOC(=O)c1ccc(C(=O)OCC=C)c(C(=O)OCC=C)c1	-6.5%
C=CCOCC(CO)(COCC=C)COCC=C	-1.49% [at 42.5 µM]
Nc1c(NC/C=C\COc2cc(CN3CCCCC3)ccn2)c(=O)c1=O	-0.455% [at 18.9 µM]
O=C(Oc1ccccc1C(=O)O)c1ccccc1O	3.74% [at 42.5 µM]
COc1ccc(OC)c(NC(=O)CC(C)=O)c1	3.56%
CCCCOC(=O)C(C)OC(=O)CCC (stereo not given)	1.25%
C[CH2][Ge]([Cl])([CH2]C)[CH2]C	-2.54%

Structure (SMILES)	cAMP activity change
COC(=O)CCC(=O)O	1.55%
COC(OC)C(C)c1ccccc1 (stereo not given)	-0.0078%
CCN1CN(CC)CN(CC)C1	0.255%
Oc1ccccc1Cc1ccccc1O	-0.815%
Cc1ncc([N+](=O)[O-])n1CC(O)CCl (stereo not given)	2.61% [at 42.5 µM]
C=C(C)C(=O)OCCCCCCOC(=O)C(=C)C	3.6%
OCCCCCCCl	5.33%
O=C(O)/C=C/c1ccccc1	3.01%
CC(C)CCO	3.16%
Cc1nc(C)nc(N2C[C@@H](C)N(c3ccnc([C@@H](C)O)n3)[C@@H](C)C2)n1	-2.9% [at 42.5 µM]
C1=CCC(c2ccccc2)CC1 (stereo not given)	6.2%
C[C@@H]1C[C@H]2[C@@H]3C[C@H](F)C4=CC(=O)C=C[C@]4(C)[C@@]3(F)[C@@H](O)C[C@]2(C)[C@@]1(O)C(=O)CO	2.76% [at 42.5 µM]
Cc1nc2n(c(=O)c1CCN1CCC(C(=O)c3ccc(F)cc3)CC1)CCS2	1.46% [at 42.5 µM]
CCCOC(=O)CCCCC(=O)OCCC	-0.0393%
CC(C)C(=O)c1ccccc1	-0.463%
CCCCCCCC/C=C\CCCCCCCC(=O)OC[C@@H](O)[C@H]1OC[C@H](O)[C@H]1O	-2.62%
CCc1nccnc1C	0.314%
Cc1ccccc1N1CCN(CCc2nnc3n2CCCC3)CC1	-3.02% [at 42.5 µM]
O=C1OC(=O)c2ccccc21	-3.05%
CCOC(=O)CCc1ccccc1	0.118%
